Measured values as given in publication PMC5540273 (PLoS ONE, 2017).

Tests used:
Settings in all cases: concentration: 1 μM, replicates: in singlicate; n = 1
MAP4K2 = test system: MAP4K2
MAP4K3 = test system: MAP4K3
MAP4K4 = test system: MAP4K4
MAP4K5 = test system: MAP4K5
MAPKAPK2 = test system: MAPKAPK2
MAPKAPK5 = test system: MAPKAPK5
MARK1 = test system: MARK1
MARK2 = test system: MARK2
MARK3 = test system: MARK3
MARK4 = test system: MARK4
MAST1 = test system: MAST1
MEK1 = test system: T1, MEK1
T1 construct: gene MAP2K1

MEK2 = test system: T2, MEK2
T2 construct: gene MAP2K2

MEK3 = test system: T3, MEK3
T3 construct: gene MAP2K3

MEK4 = test system: T4, MEK4
T4 construct: gene MAP2K4

MEK5 = test system: T5, MEK5
T5 construct: gene MAP2K5

MEK6 = test system: T6, MEK6
T6 construct: gene MAP2K6

MELK = test system: MELK
MERTK = test system: MERTK
MET = test system: MET
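Also: KINOMEscan kinase panel screen.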

| SMILES | %Inh (MAP4K2) [%] | %Inh (MAP4K3) [%] | %Inh (MAP4K4) [%] | %Inh (MAP4K5) [%] | %Inh (MAPKAPK2) [%] | %Inh (MAPKAPK5) [%] | %Inh (MARK1) [%] | %Inh (MARK2) [%] | %Inh (MARK3) [%] | %Inh (MARK4) [%] | %Inh (MAST1) [%] | %Inh (MEK1) [%] | %Inh (MEK2) [%] | %Inh (MEK3) [%] | %Inh (MEK4) [%] | %Inh (MEK5) [%] | %Inh (MEK6) [%] | %Inh (MELK) [%] | %Inh (MERTK) [%] | %Inh (MET) [%] |
| --- | --- | --- | --- | --- | --- | --- | --- | --- | --- | --- | --- | --- | --- | --- | --- | --- | --- | --- | --- | --- |
| Cc1ccc(NC(=O)Nc2ccc(Cl)cc2)cc1-c1ccc(C(=O)Nc2ccncc2)cc1 [GSK1398472] | 0 | 0 | 5 | 6 | 19 | 0 | 0 | 0 | 0 | 1 | 0 | 0 | 0 | 0 | 26 | 11 | 0 | 0 | 0 | 0 |
| O=C(Nc1n[nH]c2cc(-c3ccsc3)ccc12)C1CC1 [SB-732932] | 25 | 0 | 18 | 2 | 0 | 24 | 0 | 24 | 0 | 12 | 36 | 11 | 16 | 17 | 18 | 50 | 0 | 0 | 14 | 0 |
| Cn1cncc1-c1cc2c(Nc3ccc(OCc4ccccc4)cc3)ncnc2cn1 [GW281179] | 0 | 0 | 1 | 0 | 24 | 0 | 0 | 0 | 0 | 11 | 0 | 11 | 5 | 0 | 24 | 99.2 | 0 | 0 | 0 | 0 |
| COc1cccc(C2=C(Nc3cc(Cl)c(O)c(Cl)c3)C(=O)NC2=O)c1 [SB-390767] | 0 | 0 | 0 | 1 | 15 | 0 | 0 | 0 | 0 | 0 | 1 | 0 | 0 | 0 | 0 | 17 | 0 | 17 | 0 | 0 |
| CNCc1ccc2nc(NC(=O)c3ccc(C(C)(C)C)cc3)cn2c1 | 22 | 0 | 0 | 0 | 0 | 5 | 0 | 0 | 9 | 4 | 50 | 32 | 27 | 8 | 30 | 34 | 11 | 0 | 5 | 6 |
| Cc1ccccc1Cn1ccn2c(=O)cc(N3CCOCC3)nc12 [GSK2269905] | 0 | 0 | 0 | 0 | 19 | 0 | 99.2 | 0 | 0 | 96.6 | 0 | 0 | 0 | 0 | 27 | 13 | 0 | 0 | 25 | 0 |
| Nc1ncnc2occ(-c3ccc4c(c3)CCN4C(=O)Cc3cc(F)ccc3F)c12 [GSK2645446] | 0 | 35 | 0 | 11 | 11 | 0 | 0 | 0 | 0 | 0 | 0 | 0 | 0 | 0 | 2 | 92.3 | 0 | 3 | 34 | 0 |
| CC(=O)c1c(C)c2cnc(Nc3ccn(C)n3)nc2n(C2CCCC2)c1=O | 0 | 24 | 0 | 0 | 0 | 0 | 0 | 0 | 12 | 0 | 0 | 0 | 0 | 13 | 0 | 0 | 4 | 1 | 0 | 0 |
| Cc1ccc(NC(=O)Nc2ccc(Cl)c(C(F)(F)F)c2)cc1-c1ccc(C(=O)Nc2ccncc2)cc1 [GSK1398470] | 0 | 8 | 29 | 12 | 7 | 0 | 0 | 13 | 8 | 0 | 0 | 0 | 0 | 0 | 24 | 29 | 0 | 13 | 0 | 13 |
| Cc1ccccc1-c1cc(-c2c[nH]nc2-c2ccccn2)ccn1 [GW680061] | 0 | 0 | 0 | 0 | 24 | 0 | 0 | 0 | 0 | 0 | 6 | 0 | 0 | 0 | 4 | 5 | 0 | 0 | 16 | 0 |
